# Reference: PubChem BioAssay AID651710 (Broad Institute, 2012)
# Values joined by “and” are separate entries in the source; they are usually repeats but may differ in a detail not shown here. Equal entries are not always repeated. Out of some 360,000 compounds screened, about 1,600 (0.44%) were called active. The sample holds actives, similar compounds and a random draw of the others, so the mix is not that of the screen.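 Rule for the calls: active = every replicate showing at least 50% inhibition; inconclusive = mean inhibition at least 50% but not in every replicate; inactive = the rest.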
# Target: DNA repair protein RAD52 homolog (Homo sapiens) (UniProt P43351)
# Sequence (P43351 whole entry, looked up): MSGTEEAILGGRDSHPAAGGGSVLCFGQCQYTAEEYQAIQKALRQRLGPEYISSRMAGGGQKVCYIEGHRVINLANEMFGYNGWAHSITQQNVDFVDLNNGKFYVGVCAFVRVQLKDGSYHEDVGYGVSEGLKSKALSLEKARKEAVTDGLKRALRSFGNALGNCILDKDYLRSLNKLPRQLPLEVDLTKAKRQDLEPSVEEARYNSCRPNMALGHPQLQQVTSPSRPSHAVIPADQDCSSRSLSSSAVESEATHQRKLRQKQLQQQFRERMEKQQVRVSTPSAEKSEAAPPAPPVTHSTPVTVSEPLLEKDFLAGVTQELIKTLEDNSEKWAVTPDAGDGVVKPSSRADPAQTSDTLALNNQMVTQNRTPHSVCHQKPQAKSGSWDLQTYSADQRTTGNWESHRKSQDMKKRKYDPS
# Experiment: RAD52 DNA annealing inhibitors, primary screen, biochemical, FRET, single point, set 2 (AID 651710)
# Settings: recombinant RAD52 DNA annealing, FRET fluorescence; at 18.7 µM; hits give high values
row,Compound,inhibition
1,CCN(C[C@@H]1[C@H](c2ccccc2)[C@@H](CO)N1CC1CC1)C(=O)c1ccccn1,-2.51% (inactive)
2,COc1cccc2sc(N(CCCN(C)C)C(=O)C(c3ccccc3)c3ccccc3)nc12,56.2% (active)
3,COCC(=O)Nc1ccc2c(c1)OC[C@H](C)N(Cc1ccccc1OC)C[C@@H](C)[C@@H](OC)CN(C)C2=O,5.08% (inactive)
4,CCN(CC)CCNC(=O)c1ccc(NC(=O)c2c(F)cccc2Cl)cc1,-8.76% (inactive)
5,C[C@H]1CN([C@@H](C)CO)C(=O)Cc2cc(NS(=O)(=O)c3ccc(Cl)cc3)ccc2O[C@@H]1CN(C)S(=O)(=O)c1ccccc1,0.925% (inactive)
6,CO[C@@H]1CN(C)C(=O)c2cc(NC(=O)C3CC3)ccc2OC[C@@H](C)N(Cc2ccc(F)cc2)C[C@@H]1C,-6.33% (inactive)
7,CC(=O)c1cccc(-c2cnc3c(NC=O)cc(-c4cccc(C(=O)N(C)C)c4)cn23)c1,-0.741% (inactive)
8,O=C(C[C@H]1CC[C@@H](NC(=O)c2ccc(F)cc2)[C@@H](CO)O1)NCc1ccncn1,-0.457% (inactive)
9,COc1cccc(NC(=O)Nc2ccc3c(c2)OC[C@@H](C)NC[C@@H](C)[C@H](OC)CN(C)C3=O)c1,84.4% (active)
10,CCN(CC)CCC(c1cc(OC)c(OC)c(OC)c1)c1c(OC)cc(OC)c2c(-c3ccccc3)cc(=O)oc12 (stereo not drawn),46.3% (inactive)
11,O=C(/C=C/c1ccc(Cl)cc1)Nc1ccc(Br)cn1,-0.893% (inactive)
12,CS(=O)(=O)N1CC2(C1)[C@H](c1ccccc1)[C@H](CO)N2Cc1ccc(F)cc1,-16.8% (inactive)
13,Cc1c(CCOC(=O)c2cc([N+](=O)[O-])ccc2Cl)sc[n+]1CCCCS(=O)(=O)[O-],-6.18% (inactive)
14,COc1cccc(CN2[C@H](CO)[C@@H]3c4ccccc4N(C(=O)c4ccncc4)C[C@@H]32)c1,-8.72% (inactive)
15,COc1ccccc1C#Cc1cnc2c(c1)C(=O)N([C@@H](C)CO)C[C@@H](C)[C@@H](CN(C)C(=O)CN(C)C)O2,51.1% (active)
16,CS(=O)(=O)N1[C@H](C(=O)NCc2ccncc2)[C@@H](CO)[C@@H]2Cn3c(ccc(C4=CCCCC4)c3=O)[C@@H]21,-1.92% (inactive)
17,O=C(C[C@H]1CC[C@H](NC(=O)c2ccc(F)cc2)[C@@H](CO)O1)NCCc1ccncc1,2.72% (inactive)
18,CNC(=O)c1cccc2nc3ccccc3nc12,2.55% (inactive)
19,COc1ccc(NC(=O)Nc2ccc3c(c2)C(=O)N([C@@H](C)CO)C[C@@H](C)[C@H](CN(C)S(=O)(=O)c2cccs2)O3)cc1,-4.93% (inactive)
20,Cc1cccc(NC(=S)NCc2ccc3[nH]c4c(c3c2)CCCC4)c1,-21.7% (inactive)
21,O=C(C[C@@H]1CC[C@H]2[C@@H](COC[C@H](O)CN2S(=O)(=O)c2ccccc2)O1)NCCN1CCCC1,8.64% (inactive)

row,Compound,inhibition
1,O=C(C1CCCC1)N1CCCCN2[C@@H](CO)[C@H](c3ccc(-c4cccc(F)c4)cc3)[C@@H]2C1,44.8% (inactive)
2,COc1ccc(NC(=O)N(C)C[C@@H]2Oc3c(NS(=O)(=O)c4ccc(OC)cc4)cccc3C(=O)N([C@H](C)CO)C[C@@H]2C)cc1,-3.75% (inactive)
3,CN1CCN(CCCNC(=O)c2ccc(/C=C3\Oc4ccccc4N(Cc4ccc(Cl)cc4)C3=O)cc2)CC1,94.8% (active)
4,Cc1ccc(-c2ccc3c(c2)O[C@H](CN(C)C(=O)Nc2ccc(C(F)(F)F)cc2)[C@@H](C)CN([C@H](C)CO)S3(=O)=O)cc1,-8.45% (inactive)
5,C/C=C/c1ccc(C2[C@H]3CNC[C@@H]2N3Cc2cccc(OC)c2)cc1 (stereo partly drawn),-8.08% (inactive)
6,O=C1c2ccccc2-c2ncnc3c(N4CCOCC4)cc(N4CCOCC4)c1c23,3.29% (inactive)
7,CCN1CCCC1CNC(=O)c1cc2cc(OC)c(OC)cc2[nH]1 (stereo not drawn),2.51% (inactive)
8,CC(=O)NCCn1c(SCC(=O)Nc2ccc(C)cc2)nc2ccccc2c1=O,-11.4% (inactive)
9,O=C(N[C@H]1CC[C@@H](CCNS(=O)(=O)c2ccccc2)O[C@@H]1CO)c1cnccn1,-13.2% (inactive)
10,O=C(Cc1ccccc1)N1CC[C@@H]2[C@H](CO)Nc3ccc(-c4ccccc4)cc3[C@@H]21,-10.7% (inactive)
11,CN1C(=O)CN2CCc3ccccc3C2c2cc(Cl)ccc21 (stereo not drawn),-6.27% (inactive)
12,C[C@@H]1CCCCO[C@H](CN(C)Cc2ccccc2)[C@@H](C)CN([C@H](C)CO)C(=O)c2cc(NS(=O)(=O)c3ccc(Cl)cc3)ccc2O1,35.2% (inactive) and -9.61% (inactive)
13,CCCNC(=O)[C@@H]1[C@@H](CO)[C@@H]2Cn3c(cccc3=O)[C@H]1N2C(=O)C1CC1,-0.051% (inactive)
14,C[C@@H]1CN([C@@H](C)CO)C(=O)c2cc(NS(=O)(=O)c3cn(C)cn3)ccc2O[C@@H](C)CCCCO[C@H]1CN(C)S(=O)(=O)c1cccs1,99.3% (active)
15,O=C(C1CCCC1)N1[C@H](CO)[C@H]2c3ccccc3N(S(=O)(=O)c3ccccc3)C[C@H]21,-8.44% (inactive)
16,OC[C@@H]1[C@H](c2ccc(C#Cc3ccccc3)cc2)[C@@H]2CN(Cc3cncnc3)CCCCN12,-7.81% (inactive)
17,COc1ccc(C#Cc2ccc3c(c2)[C@]2(C(=O)N3)[C@H](C(=O)N3CCCCCCC3)[C@H]3C(=O)O[C@H](c4ccccc4)[C@H](c4ccccc4)N3[C@@H]2c2ccc(O)cc2)cc1,0.035% (inactive)
18,Cc1ccc(C(=O)N/C(=C/c2ccc(-c3cccc([N+](=O)[O-])c3)o2)C(=O)NCCCN(C)C)cc1,65.9% (active)
19,CN(C)CC(=O)Nc1ccc2c(c1)[C@H]1C[C@@H](CC(=O)NCc3ccc(-c4ccccc4)cc3)O[C@H](CO)[C@H]1O2,60.2% (active)
20,O=C(Nc1ccccc1F)N[C@@H]1CC[C@H](CC(=O)N2CCCCC2)O[C@H]1CO,-11.7% (inactive)
21,COc1ccc(NC(=O)N(C)C[C@H]2Oc3ccc(NS(=O)(=O)c4ccc(F)cc4)cc3C(=O)N([C@@H](C)CO)C[C@@H]2C)cc1,15.8% (inactive)

row,Compound,inhibition
1,CC(=O)Nc1ccc(CNc2nc(NCCN(C)C)nc3cc(-c4ccccc4)sc23)cc1,98.5% (active)
2,CC=Cc1ccc2n(c1=O)C[C@@H]1[C@@H](CO)[C@H](C(=O)NCC)[C@H]2N1CCC(F)(F)F (mixture of isomers),75.5% (active)
3,Cn1c(=O)n(C)c2cc(C(=O)Nc3ccc(Br)cc3)ccc21,-11.5% (inactive)
4,CCN(CC)CCC(c1ccc2c(c1)OCO2)c1c(OC)cc(OC)c2c(-c3ccccc3)cc(=O)oc12 (stereo not drawn),54.9% (active)
5,COc1ccccc1CNC(=O)Cn1cc2c(n1)CCCC2,-14% (inactive)
6,COc1ccccc1C(=O)Nc1ccc2c(c1)C(=O)N(C)C[C@@H](OC)[C@@H](C)CN(CC1CC1)[C@@H](C)CO2,14.3% (inactive)
7,C[C@H](CO)N1C[C@H](C)[C@H](CN(C)S(=O)(=O)c2cn(C)cn2)Oc2c(NC(=O)c3ccc(-c4nccs4)cc3)cccc2C1=O,7.43% (inactive)
8,CC(=O)Nc1ccc(Nc2c3ccccc3nc3ccccc23)cc1,91.2% (active)
9,O=C(C1CCC1)N1C[C@@H]2N[C@H](C1)C2c1ccc(-c2cncnc2)cc1 (stereo partly drawn),17.7% (inactive)
10,Oc1ccc(N=Cc2sc3ccccc3c2Cl)cc1,55.8% (active)
11,CCN(CC)CCN(C(=O)c1ccc(N2C(=O)CCC2=O)cc1)c1nc2cc3c(cc2s1)OCO3,40.8% (inactive)
12,C[C@H]1CN([C@@H](C)CO)C(=O)Cc2cc(NC(=O)CCCN(C)C)ccc2O[C@@H]1CN(C)Cc1ccc(-c2ccccc2)cc1,48.7% (inactive)
13,C[C@H](CO)N1C[C@H](C)[C@H](CN(C)C(=O)Nc2ccc3c(c2)OCO3)Oc2ccc(NC(=O)Nc3ccccc3)cc2CC1=O,-4.77% (inactive)
14,C[C@H]1CN([C@@H](C)CO)S(=O)(=O)c2ccc(-c3ccccc3)cc2O[C@H]1CN(C)C(=O)CC1CC1,5.01% (inactive)
15,CC(C)NC(=O)N(C)C[C@H]1OCCCC[C@@H](C)Oc2ccc(NC(=O)C3CCCCC3)cc2C(=O)N([C@H](C)CO)C[C@H]1C,-14% (inactive)
16,C[C@H](CO)N1C[C@H](C)[C@@H](CN(C)Cc2ccc(Cl)c(Cl)c2)Oc2ccc(NS(=O)(=O)c3ccccc3)cc2C1=O,-11.9% (inactive)
17,O=C(CN1CCOCC1)N[C@@H]1CC[C@H](CCNS(=O)(=O)c2ccccc2F)O[C@H]1CO,-13.5% (inactive)
18,CO[C@H]1CN(C)C(=O)c2cc(NC(=O)Nc3ccccc3)ccc2OC[C@@H](C)N(C(=O)Nc2c(C)noc2C)C[C@@H]1C,8.84% (inactive)
19,CCCC#Cc1ccc([C@@H]2[C@@H](CO)N3C(=O)CN(C(=O)Nc4ccc(F)cc4)C[C@@H]23)cc1,6.28% (inactive)
20,COc1cccc2sc3cc(NCC[C@@H]4CCCN4C)ccc3c(=O)c12,-48.1% (inactive)
21,COCCNc1nc(Nc2ccccc2Cl)c2sc(-c3ccccc3)cc2n1,-21.9% (inactive)
